Results from PubChem BioAssay (NCI).
The panel holds about 83,000 compounds, 20% with a hit somewhere; the sample as a whole holds those more often.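 Values shown are percent growth following 48 h exposure of cells in 96-well plates to a single concentration of compound; below 10 was considered active.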 Unmarked numbers belong to inactive results. Active and inactive are the calls of the source.

Columns and labels:
Assay in all cases: NCI-60 one-dose screen, 48 h (100 = growth as untreated, 0 = no growth, -100 = all killed)
Conditions in all cases: 10 µM unless noted
DU-145 prostate = system: DU-145 prostate
K-562 leukemia = system: K-562 leukemia
MALME-3M melanoma = system: MALME-3M melanoma
MDA-MB-231 breast = system: MDA-MB-231 breast
RXF 393 renal = system: RXF 393 renal
SF-268 CNS = system: SF-268 CNS
SF-295 CNS = system: SF-295 CNS
SF-539 CNS = system: SF-539 CNS
UACC-257 melanoma = system: UACC-257 melanoma
M14 melanoma = system: M14 melanoma
HCT-15 colon = system: HCT-15 colon
HT29 colon = system: HT29 colon
SNB-75 CNS = system: SNB-75 CNS
SNB-19 CNS = system: SNB-19 CNS
U251 CNS = system: U251 CNS
SK-MEL-5 melanoma = system: SK-MEL-5 melanoma
UACC-62 melanoma = system: UACC-62 melanoma
LOX IMVI melanoma = system: LOX IMVI melanoma
SK-MEL-28 melanoma = system: SK-MEL-28 melanoma
PC-3 prostate = system: PC-3 prostate

Row | Compound | growth (DU-145 prostate) | growth (K-562 leukemia) | growth (MALME-3M melanoma) | growth (MDA-MB-231 breast) | growth (RXF 393 renal) | growth (SF-268 CNS) | growth (SF-295 CNS) | growth (SF-539 CNS) | growth (UACC-257 melanoma) | growth (M14 melanoma) | growth (HCT-15 colon) | growth (HT29 colon) | growth (SNB-75 CNS) | growth (SNB-19 CNS) | growth (U251 CNS) | growth (SK-MEL-5 melanoma) | growth (UACC-62 melanoma) | growth (LOX IMVI melanoma) | growth (SK-MEL-28 melanoma) | growth (PC-3 prostate)
1 | C/C(=C(\c1ccc(OCCN2CCOCC2)cc1)c1ccc(OC(=O)Cc2ccccc2)cc1)c1ccc(Cl)cc1 | 97.8% | 7.15% (active) | 104% | 96.8% | 89.6% | 90.1% | 98.9% | 98.2% | 87.5% | 85.1% | 91.4% | 77.1% | 95.7% | 96.3% | 99.2% | 86.6% | 85.4% | 98.6% | 103% | 
2 | COC(=O)[C@@H](C)C[C@H](Cc1ccccc1)NC(=O)c1cccc([C@@H](C[C@H](C(C)C)N(C)C(=O)[C@@H](NC(=O)[C@H]2CCCCN2C)C2CC2)OC(C)=O)n1 | 3.09% (active) | 6.15% (active) | 67.1% | -20.4% (active) | 23.4% | 18.6% | 3.47% (active) | -15% (active) | 36.4% | 1.47% (active) | 8.07% (active) | -8.46% (active) | 27.6% | 30% |  | -22.6% (active) | 41.4% | 12.2% | 62% | 18.8%
3 | Oc1cc(Cl)ccc1Oc1ccc(Cl)cc1Cl | 14.5% | 11% | 5.91% (active) | 8.82% (active) | -9.98% (active) | 21.5% | 7.37% (active) | 14.7% | 21.4% | 22.1% | 14.4% | 87.4% | 48.3% | 23.7% | 8.21% (active) | -32% (active) | 24.4% | 11.5% | 46.8% | 
4 | CC[C@H](C)[C@H](NC(=O)[C@H]1CCCCN1C)C(=O)N(C)[C@H](CCc1nc(C(=O)N[C@@H](Cc2ccccc2)C[C@H](C)C(=O)O)cs1)C(C)C | 9.58% (active) | 6.62% (active) | 78.4% | 11.2% | 31.8% | 20.9% | -1.24% (active) | -12.9% (active) | 53.4% | 4.31% (active) | 27.3% | -3.57% (active) | 28.3% | 39.5% | 7.98% (active) | 5.59% (active) | 52.2% | 15.2% | 59.4% | 
5 | CCN1C(=O)NC(=O)C(C)(N2C(=O)c3c(F)c(F)c(F)c(F)c3C2=O)C1=O (stereo not given) | 31.9% | -71.2% (active) | -39.6% (active) | 9.99% (active) | -63.8% (active) | 5.09% (active) | 84.1% | 18.6% | 38.5% | 24.4% | 5.26% (active) | 6.44% (active) | 64.6% | 49.3% |  | 54.1% | 10.4% | -13.9% (active) | -45.5% (active) | 12.3%
6 | N#CC(N)c1ccccc1 (stereo not given) | 106% | 116% | 98.9% | 108% | 112% | 102% | 102% | 103% | 101% | 99.8% | 104% | 111% | 97.4% | 105% | 105% | 101% |  | 101% | 113% | 
7 | O=C(Cc1ccccc1)c1ccccc1 | 105% | 104% | 98.7% | 110% | 103% | 103% | 112% | 98.8% | 98% | 107% | 102% | 106% | 86.8% | 109% | 94.5% | 99.6% | 111% | 106% | 113% | 
8 | COc1ccc(N(CC(=O)NCCC[Te]c2ccccc2)C(=O)c2ccccc2)cc1 | 66.6% | 56.1% | 129% | 14.2% | 133% | 39.2% | -7.61% (active) | 31.4% | 95.4% | 32.1% | 9.28% (active) | -25.5% (active) | 69.5% | 36.2% | 14.4% |  | 84.1% | 32.8% | 145% | 
